The results in this text go back to PubChem BioAssay (EPA / NIEHS).

The structures appear in SMILES notation. Activity calls are given as the source filed them. The calls were made as follows: active = hit-call score of the fitted dose curve at least 0.9, where 1 is the maximum; inactive = score below 0.9.

Settings in all cases: mRNA level, 48 h; actives raise or lower the signal
Read-out in assay [1]: Early growth response protein 1 (EGR1) transcription factor, EGR1 (gene 1958)
Kind of assay: LTEA_HepaRG_EGR1: Life Technologies and Expression Analysis (LTEA) Assay for Early growth response protein 1 (EGR1) transcription factor using HepaRG (AID 2283490). In a few lines: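 Differentiated human HepaRG cells in serum-free induction medium were exposed in duplicate for 48 h to eight concentrations (top 100 uM, half-log steps) in 0.5% DMSO. EGR1 mRNA was quantified by qRT-PCR, normalized to ACTB, GAPDH and POLR2A, and fitted bidirectionally versus DMSO.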

Read-out in assay [2]: Ezrin (EZR), EZR (gene 7430)
Kind of assay: LTEA_HepaRG_EZR: Life Technologies and Expression Analysis (LTEA) Assay for Ezrin (EZR) using HepaRG (AID 2283491). An outline of the steps: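 Read-out is EZR transcript level by qRT-PCR, normalized to three housekeeping genes and fitted bidirectionally against the DMSO control. Human HepaRG cells received test chemicals for 48 h at eight half-log concentrations up to 100 uM in 0.5% DMSO.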

Read-out in assay [3]: Cytochrome P450 3A7 (Homo sapiens) (UniProt P24462)
Kind of assay: LTEA_HepaRG_CYP3A7: Life Technologies and Expression Analysis (LTEA) Assay for CYP3A7 using HepaRG (AID 2283492). An outline of the steps:
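Human HepaRG liver cells, 48 h post-plating, switched to serum-free induction medium and exposed in duplicate for 48 h. Dosing: 100 uM top, half-log dilutions, 8 points, 0.5% DMSO vehicle. Read-out: CYP3A7 mRNA, gain or loss fitted against DMSO baseline.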

Read-out in assay [4]: CYP3A5 (gene 1577)
Kind of assay: LTEA_HepaRG_CYP3A5: Life Technologies and Expression Analysis (LTEA) Assay for CYP3A5 using HepaRG (AID 2283493). An outline of the steps: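 HepaRG plated 48 h, switched to serum-free induction medium, chemicals added 48 h (max 100 uM, half-log, 0.5% DMSO). RNA isolated; CYP3A5 by TaqMan qRT-PCR. Gain/loss vs DMSO.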

Read-out in assay [5]: Fatty Acid-Binding Protein 1 (FABP1), FABP1 (gene 2168)
Kind of assay: LTEA_HepaRG_FABP1: Life Technologies and Expression Analysis (LTEA) Assay for Fatty Acid-Binding Protein 1 (FABP1) using HepaRG (AID 2283494). An outline of the steps: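 Differentiated human HepaRG cells were exposed in duplicate for 48 h in serum-free induction medium to 8-point half-log concentration series topping at 100 uM in 0.5% DMSO. FABP1 mRNA measured by TaqMan qRT-PCR, normalized to ACTB/GAPDH/POLR2A; bidirectional fit versus DMSO.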

Read-out in assay [6]: Cytochrome P450 4A22 (Homo sapiens) (UniProt Q5TCH4)
Nature of the assay: LTEA_HepaRG_CYP4A22: Life Technologies and Expression Analysis (LTEA) Assay for Cytochrome P450 4A22 (CYP4A22) using HepaRG (AID 2283495). In a few lines: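 Readout is CYP4A22 transcript induction or loss, quantified by qRT-PCR and normalized to ACTB, GAPDH and POLR2A. Human HepaRG cells receive test chemicals for 48 h at eight half-log concentrations from 100 uM in 0.5% DMSO.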

Read-out in assay [7]: Cytochrome P450 7A1 (Homo sapiens) (UniProt P22680)
Nature of the assay: LTEA_HepaRG_CYP7A1: Life Technologies and Expression Analysis (LTEA) Assay for Cytochrome P450 7A1 (CYP7A1) using HepaRG (AID 2283496). An outline of the steps:
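HepaRG cells plated 48 h, then switched to serum-free induction medium and exposed in duplicate for 48 h to 8-point half-log series from 100 uM in 0.5% DMSO. CYP7A1 mRNA by qRT-PCR (TaqMan), normalized to ACTB/GAPDH/POLR2A; bidirectional fit versus DMSO.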

Read-out in assay [8]: Glutathione S-Transferase (GSTA2), GSTA2 (gene 2939)
Kind of assay: LTEA_HepaRG_GSTA2: Life Technologies and Expression Analysis (LTEA) Assay for Glutathione S-Transferase (GSTA2) using HepaRG (AID 2283497). An outline of the steps:
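Human HepaRG cells, plated 48 h, then exposed in serum-free induction medium for 48 h to eight half-log concentrations up to 100 uM in 0.5% DMSO, duplicate. GSTA2 mRNA by qRT-PCR, normalized to ACTB/GAPDH/POLR2A; bidirectional fit versus DMSO.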

Read-out in assay [9]: Glutamate-cysteine ligase catalytic (GCLC), GCLC (gene 2729)
Nature of the assay: LTEA_HepaRG_GCLC: Life Technologies and Expression Analysis (LTEA) Assay for Glutamate-cysteine ligase catalytic (GCLC) using HepaRG (AID 2283498). In a few lines:
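Differentiated human HepaRG cells, plated 48 h then switched to serum-free induction medium, were exposed in duplicate for 48 h to 8 half-log concentrations topping at 100 uM in 0.5% DMSO. GCLC mRNA was quantified by qRT-PCR against ACTB, GAPDH and POLR2A.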

Read-out in assay [10]: growth arrest and DNA damage 45 (GADD45G), GADD45G (gene 10912)
Nature of the assay: LTEA_HepaRG_GADD45G: Life Technologies and Expression Analysis (LTEA) Assay for growth arrest and DNA damage 45 (GADD45G) using HepaRG (AID 2283499). An outline of the steps: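 Gain or loss of GADD45G mRNA, quantified by TaqMan qRT-PCR against three housekeeping genes, is fitted in both directions relative to 0.5% DMSO. Human HepaRG cultures receive test chemical for 48 h at up to 100 uM.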

Read-out in assay [11]: Glutamate-cysteine ligase regulatory (GCLM), GCLM (gene 2730)
Kind of assay: LTEA_HepaRG_GCLM: Life Technologies and Expression Analysis (LTEA) Assay for Glutamate-cysteine ligase regulatory (GCLM) using HepaRG (AID 2283500). An outline of the steps:
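Cells were plated, cultured 48 h, switched to serum-free induction medium, then dosed in duplicate for 48 h at eight half-log concentrations up to 100 uM. RNA was then profiled by qRT-PCR; gain or loss versus DMSO was fitted.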

Read-out in assay [12]: Glutathione S-transferase M3 (GSTM3), GSTM3 (gene 2947)
Nature of the assay: LTEA_HepaRG_GSTM3: Life Technologies and Expression Analysis (LTEA) Assay for Glutathione S-transferase M3 (GSTM3) using HepaRG (AID 2283501). In a few lines:
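HepaRG, plated 48 h, then serum-free induction medium; test chemical 48 h, duplicate; 100 uM top, half-log x8, 0.5% DMSO. Read-out: GSTM3 mRNA (TaqMan qRT-PCR, Fluidigm array). Bidirectional fit vs DMSO.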

Read-out in assay [13]: Hypoxia-inducible factor 1-alpha (Homo sapiens) (UniProt Q16665)
Kind of assay: LTEA_HepaRG_HIF1A: Life Technologies and Expression Analysis (LTEA) Assay for Hypoxia-inducible factor 1 (HIF1A) Trancription factor using HepaRG (AID 2283503). In a few lines:
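Differentiated HepaRG cells in serum-free induction medium exposed 48 h, in duplicate, to 8-point half-log series from 100 uM in 0.5% DMSO. HIF1A mRNA measured by TaqMan qRT-PCR, normalized to ACTB/GAPDH/POLR2A, fitted bidirectionally versus DMSO.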

Read-out in assay [14]: 3-Hydroxy-3-Methylglutaryl-CoA Synthase 2 (HMGCS2), HMGCS2 (gene 3158)
Nature of the assay: LTEA_HepaRG_HMGCS2: Life Technologies and Expression Analysis (LTEA) Assay for 3-Hydroxy-3-Methylglutaryl-CoA Synthase 2 (HMGCS2) using HepaRG (AID 2283504). An outline of the steps: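 HepaRG, plated 48 h then switched to serum-free induction media; cmpd 8-pt, max 100 uM, 1/2-log, 0.5% DMSO, n=2, 48 h. HMGCS2 mRNA by Fluidigm TaqMan qRT-PCR, ACTB/GAPDH/POLR2A norm; bidirectional fit vs DMSO.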

Read-out in assay [15]: HGF (gene 3082)
Nature of the assay: LTEA_HepaRG_HGF: Life Technologies and Expression Analysis (LTEA) Assay for Hepatocyte Growth Facto (HGF) using HepaRG (AID 2283505). In a few lines:
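Read-out is HGF transcript level by qRT-PCR, normalized to three housekeeping genes, fitted bidirectionally against 0.5% DMSO vehicle. Human HepaRG cells received test chemicals for 48 h at up to 100 uM.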

Read-out in assay [16]: Insulin Like Growth Factor 1 (IGF1), IGF1 (gene 3479)
Nature of the assay: LTEA_HepaRG_IGF1: Life Technologies and Expression Analysis (LTEA) Assay for Insulin Like Growth Factor 1 (IGF1) using HepaRG (AID 2283506). An outline of the steps:
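HepaRG, plated 48 h, then switched to serum-free induction media; test chemical 8-pt half-log from 100 uM (0.5% DMSO), duplicate, 48 h. Lysis in RLT, TaqMan qRT-PCR, norm. ACTB/GAPDH/POLR2A. Bidirectional fit vs DMSO.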

Read-out in assay [17]: Intercellular Adhesion Molecule 1 (ICAM1), ICAM1 (gene 3383)
Kind of assay: LTEA_HepaRG_ICAM1: Life Technologies and Expression Analysis (LTEA) Assay for Intercellular Adhesion Molecule 1 (ICAM1) using HepaRG (AID 2283507). In a few lines: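 Readout is qRT-PCR mRNA level, normalized to three housekeeping genes and fitted bidirectionally against 0.5% DMSO vehicle. Human HepaRG cultures received compound for 48 h, top concentration 100 uM with half-log dilutions.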

Read-out in assay [18]: Insulin-like growth factor-binding protein 1 (IGFBP1), IGFBP1 (gene 3484)
Kind of assay: LTEA_HepaRG_IGFBP1: Life Technologies and Expression Analysis (LTEA) Assay for Insulin-like growth factor-binding protein 1 (IGFBP1) using HepaRG (AID 2283508). In a few lines: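 Thawed HepaRG cells are plated for 48 h, switched to serum-free induction medium, then dosed in duplicate for another 48 h (100 uM top, half-log steps). Lysates in RLT go to qRT-PCR, and gain or loss of signal is fitted relative to vehicle.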

Read-out in assay [19]: Interleukin 6 (IL6), IL6 (gene 3569)
Nature of the assay: LTEA_HepaRG_IL6: Life Technologies and Expression Analysis (LTEA) Assay for Interleukin 6 (IL6) using HepaRG (AID 2283509). An outline of the steps:
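Differentiated human HepaRG cells, plated 48 h then switched to serum-free induction medium, were exposed in duplicate for 48 h to eight half-log concentrations up to 100 uM in 0.5% DMSO. IL6 mRNA measured by qRT-PCR, normalized to ACTB/GAPDH/POLR2A.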

Chain of Cytochrome P450 3A7 (Homo sapiens) (P24462 whole entry, looked up): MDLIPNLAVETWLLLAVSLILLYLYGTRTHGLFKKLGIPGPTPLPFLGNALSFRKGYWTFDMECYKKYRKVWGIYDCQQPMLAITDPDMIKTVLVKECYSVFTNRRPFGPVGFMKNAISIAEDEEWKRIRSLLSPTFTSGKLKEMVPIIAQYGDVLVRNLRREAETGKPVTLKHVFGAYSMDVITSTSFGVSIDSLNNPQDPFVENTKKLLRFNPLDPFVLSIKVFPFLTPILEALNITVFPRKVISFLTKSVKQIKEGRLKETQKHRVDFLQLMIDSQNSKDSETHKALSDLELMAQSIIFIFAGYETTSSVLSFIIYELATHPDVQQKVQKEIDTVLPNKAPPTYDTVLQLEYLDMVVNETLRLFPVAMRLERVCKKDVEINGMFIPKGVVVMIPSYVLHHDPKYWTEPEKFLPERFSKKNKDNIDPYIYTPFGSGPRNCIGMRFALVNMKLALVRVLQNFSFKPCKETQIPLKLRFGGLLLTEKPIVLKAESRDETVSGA
Chain of Hypoxia-inducible factor 1-alpha (Homo sapiens) (Q16665 whole entry, looked up): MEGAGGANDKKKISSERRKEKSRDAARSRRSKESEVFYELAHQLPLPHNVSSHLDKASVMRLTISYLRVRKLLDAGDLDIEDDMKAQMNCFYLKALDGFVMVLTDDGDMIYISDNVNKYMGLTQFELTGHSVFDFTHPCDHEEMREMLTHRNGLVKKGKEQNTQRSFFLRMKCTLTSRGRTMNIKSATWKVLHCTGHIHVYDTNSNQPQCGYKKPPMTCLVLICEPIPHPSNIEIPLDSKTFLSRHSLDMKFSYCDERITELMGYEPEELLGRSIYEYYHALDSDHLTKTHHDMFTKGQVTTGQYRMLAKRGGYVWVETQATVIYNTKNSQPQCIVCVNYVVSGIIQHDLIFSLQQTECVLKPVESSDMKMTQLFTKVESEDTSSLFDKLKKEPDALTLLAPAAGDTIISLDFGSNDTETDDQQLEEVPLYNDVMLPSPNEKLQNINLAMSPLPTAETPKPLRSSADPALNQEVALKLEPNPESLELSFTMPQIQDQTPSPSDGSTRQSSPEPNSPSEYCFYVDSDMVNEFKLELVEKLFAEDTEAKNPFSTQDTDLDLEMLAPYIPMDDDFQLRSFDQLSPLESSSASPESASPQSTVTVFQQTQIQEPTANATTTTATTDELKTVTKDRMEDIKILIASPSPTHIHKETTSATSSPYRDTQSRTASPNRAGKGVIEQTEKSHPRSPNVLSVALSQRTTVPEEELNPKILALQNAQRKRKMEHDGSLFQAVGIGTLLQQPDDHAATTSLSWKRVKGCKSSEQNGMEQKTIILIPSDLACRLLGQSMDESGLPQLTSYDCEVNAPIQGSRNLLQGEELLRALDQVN

Usually AC50 stands for the midpoint of the concentration-response curve, whichever way the signal moves. For the compound `CCCCC(O)(Cn1cncn1)c1ccc(Cl)cc1Cl` (stereo not drawn), the AC50 in [1] was 69.2 µM (active); in [3], 89.4 µM (active); in assay [5], 79.6 µM (active); in assay [6], 67.8 µM (active); in assay [7] it was 89 µM (active); in assay [8] it was 73.2 µM (active). Moreover, the AC50 was 15.8 µM (active) in assay [10]; 82.6 µM (active) in [12]; 80.6 µM (active) in assay [13]; 77.9 µM (active) in assay [14]; 75.3 µM (active) in assay [15]; 75.1 µM (active) in assay [16]. Further, the concentration at half-maximal activity (AC50) in assay [17] was 83.9 µM (active); in assay [18] it was 79.3 µM (active); in [19], 72 µM (active). The result in [2], in [4], in [9] and in assay [11] was inactive.
On to `Cc1ccc(N=CN(C)C=Nc2ccc(C)cc2C)c(C)c1`, for which the outcome in [1], in assay [2], in assay [3], in assay [4], in assay [5] and in assay [6] was inactive. In addition, the call in assay [7], in [8], in assay [9], in assay [10], in [11] and in assay [12] was inactive. Besides, the call in assay [13], in assay [14], in [15], in assay [16], in assay [17] and in [18] was inactive. For the same compound, the call in assay [19] was inactive.
